{
  "source": "PubChem BioAssay (NCI)",
  "note": "The panel holds about 83,000 compounds, 20% with a hit somewhere; the sample as a whole holds those more often.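 Single-concentration screen, 48 h exposure, 96-well plates. Endpoint: percent growth. Below 10 = active.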 A number with no mark means an inactive call. Activity calls are given as the source filed them.",
  "data": [
    {"tested_on": "MDA-MB-468 breast", "test": "NCI-60 one-dose screen, 48 h (100 = growth as untreated, 0 = no growth, -100 = all killed)", "settings": "10 µM unless noted", "values": [
      {"compound": "COc1cc(C2C=C(c3cccc(NC(C)=O)c3)Nc3ncnn32)cc(OC)c1OC", "note": "(stereo not drawn)", "growth": "13.4%"},
      {"compound": "Cc1ccc2sc3c(NCCN)nc4ccccc4c3c(=O)c2c1", "growth": "56.8%"},
      {"compound": "CC1=CC(=O)OC1C/C=C(\\C)CCC1[C@@]2(C)CCC[C@@](C)(C(=O)O)C2CC[C@@]1(C)O", "note": "(stereo partly drawn)", "growth": "102%"},
      {"compound": "O=C1[C@H]2Cc3c([nH]c4ccccc34)[C@H](c3ccc(Cl)cc3)N2C(=O)CN1C1CCN(CC2CCCCC2)CC1", "growth": "62.7%"},
      {"compound": "COc1ccc(S(=O)(=O)Oc2ccc(-c3sc4cc(OS(=O)(=O)c5ccc(OC)cc5)ccc4c3C(=O)c3ccc(OCCN4CCCCC4)cc3)cc2)cc1", "growth": "94.3%"},
      {"compound": "Cc1c(C(=O)NCCC(=O)NO)sc2ncnc(Nc3ccc(F)c(Cl)c3)c12", "growth": "103%"},
      {"compound": "COc1ccc(-c2nc3sccn3c2/C=C/C(=O)c2cc(F)cc(F)c2)cc1", "growth": "85.8%"},
      {"compound": "NCCCNc1nc2ccccc2c2c(=O)c3cccc(F)c3sc12", "growth": "-11.3% (active)"},
      {"compound": "CCCCc1nc(/C=N/Nc2nc(Nc3ccccc3)nc(Nc3ccc(S(N)(=O)=O)cc3)n2)c(Cl)[nH]1", "growth": "-12.5% (active)"},
      {"compound": "O=C(Nc1cccc(Cl)c1)Oc1c(Cl)c(Cl)c(Cl)c(Cl)c1Cl", "growth": "110%"},
      {"compound": "Cc1cccc(CC(=O)c2ccccc2)n1", "growth": "92.8%"},
      {"compound": "FC(F)(F)c1ccc(CNc2ccc(Cc3c[nH]c4ncc(Cl)cc34)cn2)cn1", "growth": "-0.191% (active)"},
      {"compound": "CNCc1cccc2c1OCCCCCCC(C)(O)CC(C)(C)S(=O)(=O)c1ccc(cc1)-c1cnc(N)c(n1)C(=O)N2", "note": "(stereo not drawn)", "growth": "-54.1% (active)"}
    ]}
  ]
}
